The list is not random: actives were taken first. Their share in the collection is about 8.1%.
KB-3-1 cytotox: KB-3-1 parental cell cytotoxicity; KB-3-1 viability, CellTiter-Glo ATP luminescence, 72 h; Potency, µM (doses to about 46.1 µM), actives largely listed as cytotoxic; hit rate 1.4% among 400,000; AID 1347075; note: nearly all actives have a fitted effect of over 60% in size
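Parental KB-3-1 adenocarcinoma cells in phenol-red-free DMEM with 10% FBS were pin-treated with compounds at several concentrations, incubated 72 h at 37 °C, and viability read by CellTiter-Glo luminescence; concentration-effect curves were fitted after normalization.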
MCF10A rereplic: induces DNA re-replication in MCF 10a normal breast cells | MCF 10A DNA re-replication, Hoechst nuclear intensity, 48 h | hit rate 2.9% among 350,000 | Potency, µM (series often up to 46.1 µM), hits mostly activators | AID 624296; note: nearly all actives have a fitted effect of over 50% in size
SW480 rerep: DNA re-replication induction in SW480 cells; SW480 DNA re-replication, Hoechst DNA content imaging, 48 h; hit rate 1.8% among 340,000; AID 624297; Potency, µM (highest dose often 46.1 µM), most hits filed as activators; note: nearly all actives have a fitted effect of over 55% in size
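Image-based DNA-content assay: after two days of treatment, nuclei were labelled with the DNA dye Hoechst and imaged, and hits were compounds raising the count of nuclei showing high fluorescence intensity.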
ELG1 DNA repair: ELG1-dependent DNA repair inhibition. hit rate 2.3% among 330,000. Potency, µM (doses to about 46.1 µM), actives largely listed as inhibitors. AID 504467. HEK293T ELG1-luciferase reporter, luminescence, 16 h; DNA damage induced by 5-fluorouridine; note: nearly all actives have a fitted effect of over 55% in size
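In this reporter screen, reduction of luminescence relative to DMSO vehicle indicated activity. Compounds and 5-fluorouridine were added together to 2,000 cells per well, incubated for 16 hr at 37 °C, then developed with ONE-Glo.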
KB-V1 cytotox: KB-V1 MDR subline cytotoxicity; KB-V1 MDR cells viability, CellTiter-Glo, 72 h; Potency, µM (top dose mostly 46.1 µM), actives largely listed as cytotoxic; hit rate 3.4% among 400,000; note: nearly all actives have a fitted effect of over 60% in size
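Compound-treated KB-V1 multidrug-resistant cells, 72 h, 37 degrees C; viability by CellTiter-Glo. Fitted qHTS curves give the values.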
ELG1 FLuc counter: luciferase inhibition in cell-free luciferin readout for ELG1 hits; shares compounds with ELG1 DNA repair; cell-free firefly luciferase luminescence counter-screen, ViewLux; Potency, µM (titrated, usually from 46.1 µM), actives largely listed as inhibitors; hit rate 3% among 350
ELG1-Luc inh: inhibits ELG1-dependent DNA repair in HEK293T cells, confirmed. shares compounds with ELG1 DNA repair. HEK293T ELG1-luciferase levels, luminescence; cells co-treated with 5-fluorouridine. Potency, µM (doses to about 46.1 µM), most hits filed as inhibitors. hit rate 68% among 670; note: nearly all actives have a fitted effect of over 55% in size
ELG1 MMS Luc: inhibits ELG1-dependent repair under MMS stimulation in HEK293T cells. shares compounds with ELG1 DNA repair. HEK293T luciferase-tagged ELG1 level, MMS stimulated. Potency, µM (doses to about 46.1 µM), hits mostly inhibitors. hit rate 53% among 670; note: nearly all actives have a fitted effect of over 60% in size
ELG1 5-FU: confirmation of ELG1 repair inhibitors: viability with 5FU; 670 tested, under 10 active; cell viability with 5-FU, ELG1-dependent repair; shares compounds with ELG1 DNA repair; AID 624250; Potency, µM (titrated, usually from 46.1 µM), most hits filed as cytotoxic;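 note: ELG1-luc HEK293T cells cotreated with 5-fluorouridine at 10 µM final; viability measured 16 h after compound addition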
ELG1 MMS cell: confirmation of ELG1 repair inhibitors: viability with MMS; shares compounds with ELG1 DNA repair; Cell viability with MMS, ELG1-dependent DNA repair; Potency, µM (highest dose often 46.1 µM), hits mostly cytotoxic; hit rate 33% among 670;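 note: ELG1-luc HEK293T cells co-treated with 10 µM MMS; viability read 16 h after compound addition; nearly all actives have a fitted effect of over 60% in size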
Cell viab unstim: unstimulated viability counter-screen for ELG1 repair hits; shares compounds with ELG1 DNA repair; cell viability counter-screen, unstimulated, luminescence; Potency, µM (titrated, usually from 45.9 µM), usual class: cytotoxic; hit rate 8% among 900;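 note: compound exposure lasted 16 hours before reading; nearly all actives have a fitted effect of over 55% in size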
FLuc biochem: inhibits purified firefly luciferase, counter-screen for ELG1 hits; shares compounds with ELG1 DNA repair; purified firefly luciferase, luminescence counter-screen; Potency, µM (series often up to 57.5 µM), most hits filed as inhibitors; hit rate 10% among 350; AID 624253
Hits are given with their value; [ ] = dose if it differs, or a comment. Calls come from the whole dose curve; as a rule, active = well fitted curve in the direction sought with a large enough effect; inconclusive = small, poorly fitted or top-dose-only effect, or another doubt; inactive = no such curve, though single readings can be large; an effect the other way counts as inactive or inconclusive.

What do the screens show for `COCCn1c(C(C)C)nc2oc3ccccc3c(=O)c2c1=O`?
KB-3-1 cytotox: inactive; MCF10A rereplic: inactive; SW480 rerep: inactive; ELG1 DNA repair: 1.4µM; KB-V1 cytotox: inactive; ELG1-Luc inh: inactive; ELG1 MMS Luc: inactive; ELG1 5-FU: inactive; ELG1 MMS cell: inactive; Cell viab unstim: inactive

What do the screens show for `CCOC(=O)c1c(C)[nH]c(C)c1C(=O)COC(=O)CNC(=O)C1CCCCC1`?
KB-3-1 cytotox: inactive; MCF10A rereplic: inactive; SW480 rerep: inactive; ELG1 DNA repair: inactive; KB-V1 cytotox: inactive

Results for CCOC(=O)c1ccc(NC(=O)CN(c2ccc(C)cc2)S(=O)(=O)c2ccc(OC)cc2)cc1 ?
KB-3-1 cytotox: inactive; KB-V1 cytotox: inactive

How did C#Cc1ccc([C@H]2C=C(C(=O)N3CCN(Cc4ccc5c(c4)OCO5)CC3)O[C@@H](OCc3ccc(CO)cc3)C2)cc1 do in these assays?
KB-3-1 cytotox: inactive; MCF10A rereplic: 26µM; SW480 rerep: inconclusive; ELG1 DNA repair: 1.6µM; KB-V1 cytotox: inactive; ELG1 FLuc counter: inactive; ELG1-Luc inh: 5.6µM; ELG1 MMS Luc: inconclusive; ELG1 5-FU: inconclusive; ELG1 MMS cell: inconclusive; Cell viab unstim: inactive; FLuc biochem: inactive

Results for COc1ccc(-c2nc(-c3cccnc3)no2)cc1 ?
KB-3-1 cytotox: inactive; MCF10A rereplic: inactive; SW480 rerep: inconclusive; ELG1 DNA repair: inconclusive; KB-V1 cytotox: inactive; Cell viab unstim: inactive

How did COCC(C)OC(=O)c1c(N)n(CC(C)C)c2nc3ccccc3nc12 (configuration not stated) do in these assays?
KB-3-1 cytotox: inactive; MCF10A rereplic: inactive; SW480 rerep: inconclusive; ELG1 DNA repair: 3.7µM; KB-V1 cytotox: inactive; ELG1-Luc inh: 5µM; ELG1 MMS Luc: inactive; ELG1 5-FU: inconclusive; ELG1 MMS cell: inactive; Cell viab unstim: inactive

Results for Cc1cccc(Cn2cc(SCC(=O)Nc3nccs3)c3ccccc32)c1 ?
KB-3-1 cytotox: inactive; MCF10A rereplic: inactive; SW480 rerep: inactive; ELG1 DNA repair: inconclusive; KB-V1 cytotox: inactive; ELG1 FLuc counter: inactive; Cell viab unstim: inactive; FLuc biochem: 2.9µM

Results for CCOC(=O)/C(=N/Nc1ccccc1)c1csc(Nc2ccccc2)n1 ?
KB-3-1 cytotox: inactive; MCF10A rereplic: inconclusive; SW480 rerep: inconclusive; ELG1 DNA repair: inconclusive; KB-V1 cytotox: inconclusive

What do the screens show for `CN(C)S(=O)(=O)c1ccc(NC(=O)c2cc(-c3cccs3)nc3ccccc23)cc1`?
KB-3-1 cytotox: inactive; MCF10A rereplic: inconclusive; SW480 rerep: inactive; ELG1 DNA repair: 3.66µM; KB-V1 cytotox: inconclusive; ELG1-Luc inh: inconclusive; ELG1 MMS Luc: inconclusive; ELG1 5-FU: inactive; ELG1 MMS cell: inactive; Cell viab unstim: inconclusive

What do the screens show for `COc1ccc(NC(=O)c2sc3ncnc(N4CCN(c5ccccn5)CC4)c3c2C)cc1Cl`?
KB-3-1 cytotox: inconclusive; MCF10A rereplic: inconclusive; SW480 rerep: inconclusive; ELG1 DNA repair: 2.6µM; KB-V1 cytotox: inactive; ELG1 FLuc counter: inactive; ELG1-Luc inh: 5.6µM; ELG1 MMS Luc: 13µM; ELG1 5-FU: inactive; ELG1 MMS cell: inconclusive; Cell viab unstim: inconclusive; FLuc biochem: inactive

How did COc1ccc(NC(=O)c2cc(-c3ccccc3)on2)cc1OC do in these assays?
KB-3-1 cytotox: inactive; MCF10A rereplic: inactive; SW480 rerep: inactive; ELG1 DNA repair: inconclusive; KB-V1 cytotox: inactive

Results for O=C(Nc1ccc2c(c1)CCC2)C1CCCN(c2ncccn2)C1 (configuration not stated) ?
KB-3-1 cytotox: inactive; MCF10A rereplic: inactive; SW480 rerep: inactive; ELG1 DNA repair: inconclusive; KB-V1 cytotox: inactive

What do the screens show for `COC1=C2C[C@@H](C)C[C@H](OC)[C@H](O)[C@@H](C)/C=C(\C)[C@H](OC(N)=O)[C@@H](OC)/C=C\C=C(/C)C(=O)NC(=CC1=O)C2=O`?
ELG1-Luc inh: 1.4µM; ELG1 MMS Luc: 2µM; ELG1 5-FU: inconclusive; ELG1 MMS cell: 14µM; Cell viab unstim: inconclusive

How did CC(=O)c1ccc(N(C(=O)c2ccco2)C(C(=O)NC2CCCC2)c2ccc(N3CCOCC3)cc2)cc1 (configuration not stated) do in these assays?
KB-3-1 cytotox: inactive; MCF10A rereplic: inconclusive; SW480 rerep: inactive; ELG1 DNA repair: inactive; KB-V1 cytotox: inactive

What do the screens show for `Cc1ccc(CNS(=O)(=O)c2ccc(-c3cnc(C4CC4)o3)cc2)cc1`?
KB-3-1 cytotox: inactive; MCF10A rereplic: inactive; SW480 rerep: inactive; ELG1 DNA repair: inactive; KB-V1 cytotox: inactive

Results for O=C(CSC1CS(=O)(=O)c2cc([N+](=O)[O-])ccc21)NNC(=O)c1ccc(Cl)cc1 (configuration not stated) ?
KB-3-1 cytotox: inactive; MCF10A rereplic: inactive; SW480 rerep: inactive; ELG1 DNA repair: inactive; KB-V1 cytotox: inconclusive

Results for CC1CCC(NC(=O)CN2C(=O)NC(C)(C)C2=O)CC1 (configuration not stated) ?
KB-3-1 cytotox: inactive; MCF10A rereplic: inactive; SW480 rerep: inactive; ELG1 DNA repair: inactive; KB-V1 cytotox: inactive; ELG1 FLuc counter: inactive; Cell viab unstim: inactive; FLuc biochem: inactive

How did CC(C)(C)OC(=O)C[C@@H]1C/C=C\C[C@@H](CC(=O)N(CCO)Cc2ccccc2)C(=O)NC[C@@H](c2ccccc2)OC1=O do in these assays?
KB-3-1 cytotox: inactive; MCF10A rereplic: inactive; SW480 rerep: inactive; ELG1 DNA repair: inconclusive; KB-V1 cytotox: inconclusive

What do the screens show for `Cc1ccccc1NC(=O)Cn1cccc1`?
KB-3-1 cytotox: inactive; MCF10A rereplic: inactive; SW480 rerep: inactive; ELG1 DNA repair: inactive; KB-V1 cytotox: inactive

Results for CC(=O)OCC1=C[C@H]2[C@@H]3C(C)(C)[C@]3(OC(C)=O)C[C@@H](C)[C@]2(O)[C@@H]2C=C(C)C(=O)[C@@]2(O)C1 ?
Cell viab unstim: inconclusive

From PubChem
